The panel holds about 83,000 compounds, 20% with a hit somewhere; the sample as a whole holds those more often.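 Values shown are percent growth following 48 h exposure of cells in 96-well plates to a single concentration of compound; below 10 was considered active.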 Unmarked numbers belong to inactive results. Active and inactive are the calls of the source.
What follows are compounds tested on HOP-92 NSCLC (assay: NCI-60 one-dose screen, 48 h (100 = growth as untreated, 0 = no growth, -100 = all killed)). Details: 10 µM unless noted.
With `COc1cc2oc(-c3cccc(C(=O)Nc4cccc([N+](=O)[O-])c4)c3)cc(=O)c2c(OC)c1OC` the growth was 6.73% (active). Work on `COc1cc2c(c(OC)c1OC)C(=O)CC(c1cccc(NC(=O)c3cc(N)ccc3Cl)c1)O2` (centres undefined) yielded a growth of 69.5%. `CC(C)c1ccc2c(N)c(C(=O)Nc3cccc(C(F)(F)F)c3)sc2n1` was tested, and the growth was 82.7%. In the case of `COc1cc(-c2cc(-c3cccc(OCC(=O)O)c3)[nH]c(=O)c2C#N)cc(OC)c1OC`, the growth was 85.4%. With `N#Cc1c(-c2ccc(Cl)cc2)nc2n[nH]c(-c3ccc(Cl)cc3)c2c1-c1ccc(C(F)(F)F)cc1` the growth was -25.9% (active). With `CC1=C(C(=O)OCc2ccccc2)C(c2c(O)cc(O)cc2O)n2c(nc3ccccc32)N1` (centres undefined) the growth was 83.1%. `C=C1CC[C@@H]2[C@]3(C)COC(c4cn(-c5ccccc5)nc4-c4ccccc4)O[C@@H]3CC[C@@]2(C)[C@@H]1C/C=C1/C(=O)OC[C@H]1O` (some centres undefined) was tested, and the growth was -88.1% (active). In the case of `CN(C)CCCNC(=O)c1cc(NC(=O)c2cc(NC(=O)c3ccc(/C=C/c4ccccc4)cc3)cn2C)cn1C`, the growth was -1.72% (active). `O=C(NNc1ccccc1)n1c(=O)c2ccccc2c(=O)n1-c1ccccc1` showed a growth of 93.9%. Work on `C(=C\c1cc(/C=C/c2ccccc2)c2ccccc2n1)/c1ccccc1` yielded a growth of 84%. For `COc1cc2c(c(OC)c1OC)C(=O)CC(c1cccc(NC(=O)c3cc([N+](=O)[O-])ccc3Cl)c1)O2` (centres undefined), the growth was 36.3%. Compound `O=c1c2ccccc2nc(-c2ccccc2)n1/N=C/c1ccc2ccccc2c1` has a growth of 79.7%. With `CC(/C=C1\SC(=S)N(CCCC(=O)NC(CC(C)C)C(=O)O)C1=O)=C\c1ccccc1` (centres undefined) the growth was 7.81% (active). `CCOc1ccc(C(=O)NC(=S)Nc2ccc(S(N)(=O)=O)cc2)cc1` was tested, and the growth was 87.9% [100 µM]. For `CC1(C)CC[C@]2(C(=O)Nc3ccc(F)cc3)CC[C@]3(C)C(=CCC4[C@@]5(C)C[C@@H](O)[C@H](O)[C@@](C)(CO)C5CC[C@]43C)C2C1` (some centres undefined), the growth was -1.23% (active). With `NS(=O)(=O)c1ccc(-n2cc(-c3cccc(NC(=O)c4cc(C(F)(F)F)cc(C(F)(F)F)c4)c3)nn2)cc1` the growth was -16.9% (active). For `COc1cc(C2CC(c3cc(OC)c(OC)c(OC)c3)=NN2c2ccccc2)ccc1OCc1ccc(C)cc1` (centres undefined), the growth was 111%. `Cc1ccc2c(N)c(C(=O)Nc3ccc(-c4ccccc4)cc3)sc2n1` gave a growth of 27.1%. In the case of `C=C1CCC2C3(C)COC(c4ccccc4F)OC3CCC2(C)C1CC(O)C1=CCOC1=O` (centres undefined), the growth was 55.5%. `COc1cc(-c2ccc(/C=N/NC(=O)c3[nH]c4ccc(Br)cc4c3-c3ccccc3)o2)cc(OC)c1OC` gave a growth of 61.7%. `CCCCc1c(Nn2cnnn2)no[n+]1[O-]` was tested, and the growth was 46.4%. `CN1CCN(/C(=N\c2sc(-c3ccccc3)nc2-c2ccccc2)c2ccccc2)CC1` was tested, and the growth was 80.2%. With `C=C1CC[C@@H]2[C@]3(C)COC(c4cn[nH]c4-c4ccccc4)O[C@@H]3CC[C@@]2(C)[C@@H]1C/C=C1/C(=O)OCC1O` (some centres undefined) the growth was -12.4% (active). For `CN(C)c1ccnc(NCCCSC(c2ccccc2)(c2ccccc2)c2ccccc2)c1`, the growth was -2.94% (active).

Reference: PubChem BioAssay (NCI)
